# Reference: PubChem BioAssay (Tox21)
# Values joined by “and” are separate entries in the source; they are usually repeats but may differ in a detail not shown here. Equal entries are not always repeated. Inconclusive results are not listed. Where a call stands in place of a potency, no number is given. Where a structure was tested more than once in an assay, its records may differ in their call. Active and inactive are the calls of the source. Unless noted, the call rests on the fitted dose curve.
# Columns and labels:
# [1] = Nuclear factor erythroid 2-related factor 2/antioxidant responsive element (Nrf2/ARE) small molecule agonists: qHTS cell viability counter screen in human keratinocytes (AID 1919968; active means well fitted curve in the direction sought with a large enough effect in the repeat runs; an effect the other way counts as inactive or inconclusive; further: nearly all actives have a fitted effect of over 55% in size; further: potency means the concentration at half of the fitted maximal effect)
# Procedure, shortened: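 Viability counter-screen: KeratinoSens reporter cells, DMSO-delivered compounds, 23 h at 37 C, CellTiter-Fluor fluorescence.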
# [2] = biological target: Gonadotropin-releasing hormone receptor (Homo sapiens) (UniProt P30968); test: Human gonadotropin-releasing hormone receptor (GnRHR) small molecule agonists, calcium flux assay in GnRHR-HEK293 cells (AID 1920063); further: nearly all actives have a fitted effect of over 35% in size
# Procedure, shortened: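 Tox21-format agonist screen using human GnRHR-expressing HEK293 cells and a fluorescent calcium dye; kinetic 3-min fluorescence reading after compound addition, 15-point concentration series run in triplicate.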
# [3] = G protein-coupled receptor (GPCR) small molecule agonists, calcium flux assay: HEK293 wild type cell line counter screen (AID 1920065)
# Procedure, shortened: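 In this agonist-mode screen, ATP is the positive control and DMSO the vehicle. Cells grow 18 h before a 1 h dye incubation at 37 C; signal is taken at Ex/Em 480/540 over 3 min.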
# [4] = p53 small molecule agonists, cell-based qHTS assay with human liver microsomes (AID 1963577); further: potency means the concentration at half of the fitted maximal effect;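 on activation: p53 response element beta-lactamase reporter cells with liver microsomes plus NADPH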
# Procedure, shortened: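 Metabolically competent format: test substances, human liver microsomes and NADPH (both 0.5 mg/mL final) incubated with p53RE-bla cells 16 h at 37 C. Beta-lactamase reporter signal then quantified by fluorescence.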
# [5] = p53 small molecule agonists, cell-based qHTS assay with human liver microsomes: qHTS cell viability counter screen (AID 1963579); further: nearly all actives have a fitted effect of over 45% in size; further: potency means the concentration at half of the fitted maximal effect
# Procedure, shortened: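 Tox21 library compounds, delivered from DMSO stocks, were tested on p53RE-bla cells together with 0.5 mg/mL human liver microsomes and 0.5 mg/mL NADPH (final) over 16 h at 37 C; CellTiter-Glo luminescence served as the cytotoxicity measure.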
# [6] = p53 small molecule agonists, cell-based qHTS assay with rat liver microsomes: qHTS cell viability counter screen (AID 1963580); further: nearly all actives have a fitted effect of over 45% in size; further: potency means the concentration at half of the fitted maximal effect
# Procedure, shortened: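 p53RE-bla HCT-116 cells were exposed 16 h at 37 C to compounds with rat liver microsomes (0.5 mg/mL) and NADPH (0.5 mg/mL). Viability was measured in the same wells as ATP content by CellTiter-Glo luminescence.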
# [7] = p53 small molecule agonists, cell-based qHTS assay: qHTS cell viability counter screen (AID 1963581); further: nearly all actives have a fitted effect of over 45% in size; further: potency means the concentration at half of the fitted maximal effect
# Procedure, shortened: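 Compounds are pinned onto HCT-116 p53RE-bla cells and left 16 h at 37 C. Following the reporter FRET read, ATP is quantified by CellTiter-Glo luminescence after 30 min at room temperature.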
# [8] = p53 small molecule agonists, cell-based qHTS assay (AID 1963582; active means well fitted activation curve with a large enough effect in the signal ratio in the repeat runs, not every such curve was filed as active; the % refers to the signal ratio)
# Procedure, shortened: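 Agonist activity was scored from beta-lactamase FRET fluorescence in p53RE-bla cells treated 16 h at 37 C with compounds in DMSO, substrate incubation being 2 h at room temperature.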
# [9] = biological target: 5-hydroxytryptamine receptor 2A (Homo sapiens) (UniProt P28223); test: 5-hydroxytryptamine receptor 2A (HTR2A) small molecule antagonists, cell-based qHTS assay (AID 1963586); further: nearly all actives have a fitted effect of over 45% in size
# Procedure, shortened: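 Antagonist-mode intracellular calcium assay: DOI (4 nM) added after 5 min compound pre-incubation at room temperature to dye-loaded HTR2A-CHO cells. Fluorescence followed for 3 min, sampled every second.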
# [10] = biological target: 5-hydroxytryptamine receptor 2A (Homo sapiens) (UniProt P28223); test: 5-hydroxytryptamine receptor 2A (HTR2A) small molecule agonists, cell-based qHTS assay (AID 1963587); further: nearly all actives have a fitted effect of over 30% in size; further: potency means the concentration at half of the fitted maximal effect
# Procedure, shortened: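 CHO cells stably expressing human HTR2A, plated 18 h, loaded with calcium dye 1 h at 37 C. Agonist mode: compounds added and intracellular calcium fluorescence recorded kinetically for 2 min at 1 sec intervals.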
# [11] = biological target: Muscarinic acetylcholine receptor M1 (Homo sapiens) (UniProt P11229); test: Cholinergic receptor muscarinic 1 (CHRM1) small molecule antagonists, cell-based qHTS assay (AID 1963588); further: nearly all actives have a fitted effect of over 40% in size; further: potency means the concentration at half of the fitted maximal effect
# Procedure, shortened: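 CHRM1-CHO calcium-flux assay, antagonist mode. Cells were seeded 18 h, dye-loaded 1 h at 37 C and given compound for 5 min at RT, then acetylcholine was added at 50nM. FDSS fluorescence was read 3 min; 15 concentrations, three runs.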
# [12] = biological target: Muscarinic acetylcholine receptor M1 (Homo sapiens) (UniProt P11229); test: Cholinergic receptor muscarinic 1 (CHRM1) small molecule agonists, cell-based qHTS assay (AID 1963589); further: nearly all actives have a fitted effect of over 35% in size
# Procedure, shortened: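 Stable CHRM1-CHO cells (human receptor) were incubated 18 h, dye-loaded for 1 h at 37 C and exposed to test compounds for agonist activity, with calcium-dependent fluorescence followed kinetically.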
# [13] = cAMP Responsive Elements (CRE) small molecule agonists, cell-based qHTS assay (AID 1963590)
# Procedure, shortened: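 FRET-based beta-lactamase readout (LiveBLAzer B/G, 2 h RT) quantified CRE activation in HEK 293T CRE-bla cells after 3 h treatment with DMSO-dissolved compounds.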
# [14] = cAMP Responsive Elements (CRE) small molecule antagonists, cell-based qHTS assay (AID 1963591; active means well fitted inhibition curve with a large enough effect in the signal ratio in the repeat runs, not every such curve was filed as active; the % refers to the signal ratio)
# Procedure, shortened: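 qHTS in CRE-bla HEK 293T cells: compound in DMSO, then 0.25 uM NKH477 (final), 3 h at 37 °C/5% CO2; beta-lactamase FRET read-out after 2 h substrate incubation.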
# [15] = biological target: Beta-2 adrenergic receptor (Homo sapiens) (UniProt P07550); test: Adrenergic beta2 receptor (ADRB2) small molecule antagonists, cell-based qHTS assay (AID 1963592); further: series mostly up to about 92 µM; nearly all actives have a fitted effect of over 50% in size
# Procedure, shortened: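 Cells (CHO, stable ADRB2 overexpression) incubated 18-20hr at 37C; compounds added from DMSO; agonist mix (1nM isoproterenol, 100uM IBMX, 25uM Ro-20-1724) added; 0.5hr RT; d2-cAMP and anti-cAMP-cryptate added; 1hr RT; 665/615 nm read.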
# [16] = biological target: Beta-2 adrenergic receptor (Homo sapiens) (UniProt P07550); test: Adrenergic beta2 receptor (ADRB2) small molecule agonists, cell-based qHTS assay (AID 1963593);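 further: CHO cells stably overexpressing human ADRB2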
# Procedure, shortened: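 CHO cells stably over-expressing ADRB2 were plated overnight at 37C, then dosed with compounds plus a stimulation mix containing 100uM IBMX and 25uM Ro-20-1724 for 0.5hr at room temperature. cAMP was measured by HTRF competition, 1hr.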
# [17] = biological target: D(2) dopamine receptor (Homo sapiens) (UniProt P14416); test: Dopamine D2 receptor (DRD2) small molecule agonists, cell-based qHTS assay (AID 1963594); further: nearly all actives have a fitted effect of over 35% in size
# Procedure, shortened: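 HEK293 cells stably expressing human DRD2, pre-treated with PDE inhibitor Ro20-1724 (0.1 mM final) and compound 10 min at room temperature, then stimulated with NKH477 (200nM […]) for 30 min. cAMP read by HTRF (665/620 nm).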
# [18] = biological target: D(2) dopamine receptor (Homo sapiens) (UniProt P14416); test: Dopamine D2 receptor (DRD2) small molecule antagonists, cell-based qHTS assay (AID 1963595; active means well fitted inhibition curve with a large enough effect in the signal ratio in the repeat runs, with a control signal flat; the % refers to the signal ratio; further: potency means the concentration at half of the fitted maximal effect)
# Procedure, shortened: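 Stable D2 receptor HEK293 line, 24 h after seeding. Compound preincubated 10 min, then quinpirole (12 nM) with forskolin analogue NKH477 (200 nM), 30 min, room temperature. Detection by time-resolved FRET of cAMP.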
# [19] = biological target: KiSS-1 receptor (Homo sapiens) (UniProt Q969F8); test: Human kisspeptin (KISS1R) small molecule agonists, calcium flux assay in KISS1R-HEK293 cells (AID 1920064; active means well fitted curve in the direction sought with a large enough effect in the repeat runs; an effect the other way counts as inactive or inconclusive)
# Procedure, shortened: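 Intracellular calcium mobilization in KISS1R-HEK293 cells was recorded by fluorescence (Ex/Em 480/540) for 3 min following compound addition to cells pre-loaded 1 h with calcium dye.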
# [20] = p53 small molecule agonists, cell-based qHTS assay with rat liver microsomes (AID 1963578); further: potency means the concentration at half of the fitted maximal effect
# Procedure, shortened: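 Each plate received p53RE-bla cells, then compound, then rat liver microsomes and NADPH (both 0.5 mg/mL final). Plates were held 16 h at 37 C, and beta-lactamase activity was detected with LiveBLAzer over 2 h.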
# Sequence of 5-hydroxytryptamine receptor 2A (Homo sapiens) (P28223 whole entry, looked up): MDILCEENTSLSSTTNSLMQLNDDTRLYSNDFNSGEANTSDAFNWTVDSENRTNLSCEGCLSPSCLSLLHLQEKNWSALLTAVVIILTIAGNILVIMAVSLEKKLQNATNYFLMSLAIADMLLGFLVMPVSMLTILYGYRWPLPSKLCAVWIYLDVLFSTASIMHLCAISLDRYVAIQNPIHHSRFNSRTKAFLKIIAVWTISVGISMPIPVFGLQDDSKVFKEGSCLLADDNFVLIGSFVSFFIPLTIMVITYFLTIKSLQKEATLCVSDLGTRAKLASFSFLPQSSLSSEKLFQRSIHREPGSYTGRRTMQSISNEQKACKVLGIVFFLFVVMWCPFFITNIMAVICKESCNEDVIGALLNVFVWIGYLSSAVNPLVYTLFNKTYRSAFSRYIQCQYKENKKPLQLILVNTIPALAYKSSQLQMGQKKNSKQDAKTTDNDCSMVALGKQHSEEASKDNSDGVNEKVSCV
# Sequence of Muscarinic acetylcholine receptor M1 (Homo sapiens) (P11229 whole entry, looked up): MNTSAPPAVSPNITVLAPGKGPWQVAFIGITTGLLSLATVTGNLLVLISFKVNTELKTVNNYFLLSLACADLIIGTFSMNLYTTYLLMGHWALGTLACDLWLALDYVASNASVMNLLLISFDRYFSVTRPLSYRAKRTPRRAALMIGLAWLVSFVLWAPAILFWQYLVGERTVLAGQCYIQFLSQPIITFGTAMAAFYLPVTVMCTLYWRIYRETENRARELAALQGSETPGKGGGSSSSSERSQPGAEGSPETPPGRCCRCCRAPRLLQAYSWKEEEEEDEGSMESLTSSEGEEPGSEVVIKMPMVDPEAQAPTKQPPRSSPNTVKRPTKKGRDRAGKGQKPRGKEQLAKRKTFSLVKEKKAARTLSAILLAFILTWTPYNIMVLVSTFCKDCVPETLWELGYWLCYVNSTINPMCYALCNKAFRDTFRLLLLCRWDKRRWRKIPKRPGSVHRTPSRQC
# Sequence of Gonadotropin-releasing hormone receptor (Homo sapiens) (P30968 whole entry, looked up): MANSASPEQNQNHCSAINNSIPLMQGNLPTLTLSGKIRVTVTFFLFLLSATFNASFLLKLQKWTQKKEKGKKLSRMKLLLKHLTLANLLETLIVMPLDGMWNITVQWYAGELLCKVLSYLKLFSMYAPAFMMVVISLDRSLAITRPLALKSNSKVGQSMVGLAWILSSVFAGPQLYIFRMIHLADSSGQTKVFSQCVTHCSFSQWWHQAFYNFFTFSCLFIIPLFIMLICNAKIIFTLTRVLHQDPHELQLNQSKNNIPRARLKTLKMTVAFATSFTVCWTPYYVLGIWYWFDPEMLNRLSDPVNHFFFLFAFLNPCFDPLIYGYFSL
# Sequence of D(2) dopamine receptor (Homo sapiens) (P14416 whole entry, looked up): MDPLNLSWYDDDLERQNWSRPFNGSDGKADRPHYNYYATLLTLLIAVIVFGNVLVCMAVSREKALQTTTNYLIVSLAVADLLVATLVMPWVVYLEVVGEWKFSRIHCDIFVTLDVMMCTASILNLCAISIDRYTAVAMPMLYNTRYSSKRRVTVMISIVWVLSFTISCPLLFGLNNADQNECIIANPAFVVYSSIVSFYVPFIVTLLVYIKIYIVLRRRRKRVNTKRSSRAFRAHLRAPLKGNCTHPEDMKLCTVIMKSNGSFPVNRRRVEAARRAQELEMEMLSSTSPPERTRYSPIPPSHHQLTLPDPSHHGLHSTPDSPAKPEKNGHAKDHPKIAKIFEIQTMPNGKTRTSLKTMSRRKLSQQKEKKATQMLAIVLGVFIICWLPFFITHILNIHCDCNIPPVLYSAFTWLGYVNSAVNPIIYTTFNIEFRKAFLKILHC
# Sequence of KiSS-1 receptor (Homo sapiens) (Q969F8 whole entry, looked up): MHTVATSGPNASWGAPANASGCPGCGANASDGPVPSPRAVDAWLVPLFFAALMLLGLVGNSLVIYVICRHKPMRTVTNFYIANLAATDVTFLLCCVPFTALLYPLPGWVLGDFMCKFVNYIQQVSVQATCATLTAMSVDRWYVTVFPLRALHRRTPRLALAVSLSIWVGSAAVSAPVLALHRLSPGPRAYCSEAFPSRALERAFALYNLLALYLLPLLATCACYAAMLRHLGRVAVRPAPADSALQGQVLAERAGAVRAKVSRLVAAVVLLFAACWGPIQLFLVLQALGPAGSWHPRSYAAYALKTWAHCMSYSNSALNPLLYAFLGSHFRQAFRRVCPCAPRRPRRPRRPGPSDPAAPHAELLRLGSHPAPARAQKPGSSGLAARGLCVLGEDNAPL
# Sequence of Beta-2 adrenergic receptor (Homo sapiens) (P07550 whole entry, looked up): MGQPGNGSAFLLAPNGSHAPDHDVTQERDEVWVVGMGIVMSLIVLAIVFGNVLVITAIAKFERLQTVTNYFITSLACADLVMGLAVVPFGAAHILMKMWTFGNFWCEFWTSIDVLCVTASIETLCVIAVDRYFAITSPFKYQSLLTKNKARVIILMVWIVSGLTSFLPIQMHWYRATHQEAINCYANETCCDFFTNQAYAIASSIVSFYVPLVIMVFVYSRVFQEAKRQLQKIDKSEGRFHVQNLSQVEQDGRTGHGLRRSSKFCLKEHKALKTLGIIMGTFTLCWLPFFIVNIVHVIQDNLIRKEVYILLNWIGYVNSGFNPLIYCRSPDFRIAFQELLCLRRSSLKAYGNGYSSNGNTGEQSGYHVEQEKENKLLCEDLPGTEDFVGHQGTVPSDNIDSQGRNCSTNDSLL
SMILES,Potency [1],Potency [2],Potency [3],Potency [4],Potency [5],Potency [6],Potency [7],Potency [8],Potency [9],Potency [10],Potency [11],Potency [12],Potency [13],Potency [14],Potency [15],Potency [16],Potency [17],Potency [18],Potency [19],Potency [20]
CC(CO)c1ccccc1 (centres undefined),inactive,inactive,inactive,inactive,inactive,inactive,inactive,inactive,inactive,inactive,inactive,inactive,inactive,inactive,inactive,inactive,inactive,inactive,–,–
C=CCOC(=O)CCCCCCCC,inactive,–,inactive,inactive,inactive,inactive,inactive,inactive,inactive,inactive,inactive,inactive,–,inactive,–,inactive,–,inactive,inactive,inactive
CCCSc1ccc2nc(NC(=O)OC)[nH]c2c1,inactive,–,inactive,inactive,inactive,inactive,–,–,–,–,–,–,–,inactive,inactive,inactive,inactive,inactive,inactive,inactive
COc1cc(C(=S)N2CCOCC2)cc(OC)c1OC,inactive,–,inactive,inactive,inactive,inactive,inactive,inactive,inactive,inactive,inactive,inactive,inactive,inactive,inactive,–,inactive,–,inactive,inactive
CC(C)(C)NC(=O)[C@@H]1CN(Cc2cccnc2)CCN1C[C@@H](O)C[C@@H](Cc1ccccc1)C(=O)N[C@H]1c2ccccc2C[C@H]1O,inactive,–,inactive,–,–,–,inactive,inactive,–,–,–,–,inactive,–,inactive,inactive,inactive,–,inactive,–
c1ccc2c(c1)ccc1ncccc12,inactive,inactive,inactive,–,inactive,inactive,inactive,–,inactive,inactive,inactive,inactive,–,–,inactive,–,inactive,inactive,–,–
O=C1C(c2[nH]c3ccc(S(=O)(=O)O)cc3c2O)=Nc2ccc(S(=O)(=O)O)cc21,inactive,inactive,inactive,inactive,inactive,inactive,inactive,inactive,inactive,inactive,inactive,inactive,inactive,inactive,inactive,inactive,inactive,–,–,inactive
Nc1c2ccccc2nc2ccccc12,inactive,–,inactive,11.3 µM (active) and 19.9 µM (active),inactive,–,inactive,–,inactive,inactive,14.7 µM (active) and inactive,inactive,–,–,inactive,–,–,–,inactive,40.3 µM (active)
CCCCC(CC)COC(=O)CC(C(=O)OCC(CC)CCCC)S(=O)(=O)O (centres undefined),26.3 µM (active),–,inactive,–,44 µM (active) and inactive,35 µM (active),39.2 µM (active),–,inactive,42 µM (active) and 43.6 µM (active),inactive,–,–,inactive,inactive,inactive,inactive,inactive and 61.1 µM (active),–,inactive
O=c1n(CCCN2CCN(c3cccc(Cl)c3)CC2)nc2ccccn12,inactive,–,inactive,–,inactive,inactive,inactive,inactive,–,–,–,–,inactive,inactive,inactive,–,inactive,–,inactive,inactive
NC(=O)Cc1cccc(C(=O)c2ccccc2)c1N,inactive,–,inactive,inactive,inactive,inactive,inactive,inactive,inactive,inactive,–,inactive,inactive,inactive,inactive,–,inactive,inactive,inactive,inactive
N#C[C@@H]1C[C@@H]2C[C@@H]2N1C(=O)[C@@H](N)C12CC3CC(CC(O)(C3)C1)C2,–,inactive,inactive,inactive,inactive,inactive,inactive,inactive,inactive,inactive,inactive,inactive,inactive,inactive,inactive,inactive,inactive,–,inactive,inactive
Clc1ccc2c(c1)C(N1CCNCC1)=Nc1ccccc1O2,61.1 µM (active),inactive,–,–,inactive,inactive,–,–,–,–,–,–,inactive,inactive,inactive,–,inactive,13.7 µM (active) and 8.41 µM (active),inactive,–
CCCC/C=C\CCCCCCCCCC=O,inactive,inactive,–,inactive,inactive,inactive,inactive,inactive,inactive,inactive,inactive,inactive,inactive,inactive,inactive,inactive,inactive,inactive,–,inactive
